Source: PubChem
FLuc modulator = qHTS profiling assay for firefly luciferase inhibitor/activator using purifed enzyme and Km concentrations of substrates (counterscreen for miR-21 project); Luciferin 4-monooxygenase (Photinus pyralis), P08659; purified FLuc, Km substrates, luminescence inhibition; Potency, µM (top dose mostly 57.5 µM), for the others: top-dose activity change, negative = inhibition, hits mostly inhibitors; 360,000 tested, 6.9% active;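 note: plate controls were vehicle for no effect and reference inhibitor for full effect; nearly all actives have a fitted effect of over 55% in size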
Target sequence (P08659 whole entry, looked up): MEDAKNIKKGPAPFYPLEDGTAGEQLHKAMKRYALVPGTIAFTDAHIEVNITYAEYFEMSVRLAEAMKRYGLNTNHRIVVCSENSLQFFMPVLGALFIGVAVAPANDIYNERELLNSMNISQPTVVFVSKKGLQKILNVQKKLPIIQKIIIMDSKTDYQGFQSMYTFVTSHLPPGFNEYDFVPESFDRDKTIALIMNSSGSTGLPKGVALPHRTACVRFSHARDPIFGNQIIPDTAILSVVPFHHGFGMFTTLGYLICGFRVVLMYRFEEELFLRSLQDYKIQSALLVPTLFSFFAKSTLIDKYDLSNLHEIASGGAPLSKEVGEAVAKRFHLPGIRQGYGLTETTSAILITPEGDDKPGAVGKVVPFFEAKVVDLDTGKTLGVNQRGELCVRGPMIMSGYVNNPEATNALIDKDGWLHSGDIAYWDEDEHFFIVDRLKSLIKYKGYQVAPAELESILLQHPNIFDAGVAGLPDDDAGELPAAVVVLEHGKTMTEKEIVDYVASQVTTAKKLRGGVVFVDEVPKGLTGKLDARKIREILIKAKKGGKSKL
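Biochemical qHTS of compounds, final roughly 60 µM downward over six points, against 10 nM purified firefly luciferase using Km concentrations of substrates (10 uM D-luciferin, 10 uM ATP) in Tris acetate pH 7.5 buffer; luminescence output.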
ELG1 genotoxic = qHTS screen for small molecules that induce genotoxicity in human embryonic kidney (HEK293T) cells expressing luciferase-tagged ELG1; AID 504466, 2011; HEK293T ELG1-luciferase reporter, luminescence, 16 h; Potency, µM (series often up to 46 µM), for the others: at the top dose activity change, positive = activation, actives largely listed as activators; 330,000 tested, 1.3% active; note: % of control where 0% means no effect; nearly all actives have a fitted effect of over 60% in size
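Reporter readout depends on ELG1 protein level, which increases with genetic stress. After 16 hr compound exposure at 37 °C, luciferase activity was quantified using ONE-Glo.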
Luc counter = Counterscreen for Luciferase (Kinase-Glo TM) Inhibition; Kinase-Glo luciferase, ATP luminescence, 8 min; Potency, µM (series often up to 38.3 µM), without a hit: at the top dose activity change, negative = inhibition, most hits filed as inhibitors; 200,000 tested, 0.28% active; AID 1379, 2008; note: % is set by controls: 0 for no effect and ±100 for the full control effect; nearly all actives have a fitted effect of over 60% in size
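Inhibition of Kinase-Glo luciferase light generation was assessed at 10 uM ATP in pH 7.2 imidazole buffer, with luminescence measured after eight minutes at ambient temperature.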
Rab9 promoter act = qHTS Assay for Rab9 Promoter Activators; Potency, µM (titrated, usually from 9.22 µM), for the others: at the highest dose activation, negative = inhibition, actives largely listed as activators; 320,000 tested, 2.8% active; Huh7 Rab9 promoter-luciferase reporter, luminescence, 24 h; note: % of control where 0% means no effect; nearly all actives have a fitted effect of over 60% in size
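Luminescence read-out: Huh7 cells stably expressing Rab9-luciferase, treated 24 h with compound at 37 °C, then lysed with luciferase reagent for 10 min at ambient before reading.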
SMN2 splice up = qHTS Assay for Enhancers of SMN2 Splice Variant Expression. AID 1458, 2008. Potency, µM (doses to about 46.1 µM), inactives show at the top dose activity change, positive = activation, actives largely listed as activators. 210,000 tested, 2.8% active. HEK293 SMN2-luciferase splicing reporter, luminescence, 30-36 h; note: % of control where 0% means no effect; nearly all actives have a fitted effect of over 55% in size
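qHTS luciferase splicing reporter: luminescence rises when SMN2 exon 7 is included in transfected HEK293 cells. Compound exposure lasted 30-36 h at 37C, with 4.5 mM final sodium butyrate as control, followed by a ONE-Glo read.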
NPC1 prom act = qHTS Assay for NPC1 Promoter Activators; Huh7 NPC1 promoter luciferase reporter, 24 h; Potency, µM (doses to about 9.22 µM), for the others: top-dose activation, actives largely listed as activators; 320,000 tested, 2.4% active; note: % of control where 0% means no effect; nearly all actives have a fitted effect of over 60% in size
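Huh7 cells stably carrying NPC1 promoter–luciferase, plated in Opti-MEM with 10% FBS for 2 h, were exposed to compound in DMSO for 24 h at 37 °C; luciferase reagent was added for 10 min and luminescence read.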
An asterisk follows results filed as active. An excerpt weighted towards active compounds, which were near 7.5% of everything screened. Calls come from the whole dose curve; as a rule, active = well fitted curve in the direction sought with a large enough effect; inconclusive = small, poorly fitted or top-dose-only effect, or another doubt; inactive = no such curve, though single readings can be large; an effect the other way counts as inactive or inconclusive. Potency is the fitted concentration of half-maximal effect.

O=C(NCc1ccccc1)c1ccc2c(c1)nc1n2CCOC1 was read as FLuc modulator -10.2%.
O=C(N/N=C/c1ccccc1F)c1cccc(NC(=O)c2ccccc2Cl)c1 was read as FLuc modulator 13.5µM*, ELG1 genotoxic 6.8%, Rab9 promoter act 17.2% and NPC1 prom act 18.9%.
O=C(Nc1nc2c(s1)CCCC2)c1ccc2ncsc2c1 was read as FLuc modulator 2.39µM*, ELG1 genotoxic inconclusive, Luc counter -11.9%, Rab9 promoter act inconclusive, SMN2 splice up 0.501µM* and NPC1 prom act inconclusive.
`Cc1ccc(-n2nnnc2CNC(=O)c2cc(C(F)(F)F)cc(C(F)(F)F)c2)cc1C` gave FLuc modulator -7.5%.
COc1nccnc1NS(=O)(=O)c1ccc(N=Cc2c(C)[nH]n(-c3ccc(C)c(C)c3)c2=O)cc1 was read as FLuc modulator 15.1µM*, ELG1 genotoxic 12.4%, Luc counter 10µM*, Rab9 promoter act 15.2%, SMN2 splice up -19.0% and NPC1 prom act 3.0%.
Cc1ccc(CNc2ccc3c(c2)ncn3C)cc1 was read as FLuc modulator 12µM*, ELG1 genotoxic 8.2µM*, Luc counter -2.0%, Rab9 promoter act 2µM*, SMN2 splice up 17.8µM* and NPC1 prom act 3.16µM*.
For CCOc1ccc(NC(=O)CCC(=O)NNC(=O)c2ccco2)cc1 the results were FLuc modulator -7.7%, ELG1 genotoxic -0.5%, Luc counter 1.0%, Rab9 promoter act -1.1%, SMN2 splice up -3.6% and NPC1 prom act -4.0%.
C#CCOc1ccc(C2C(C(=O)OC)=C(C)NC3=C2C(=O)c2ccccc23)cc1OCC (stereo not drawn) was read as FLuc modulator -9.9%.
`O=C(O)CCN1C(=O)CC(N2C(=O)/C(=C/c3ccc(Cl)cc3)SC2=S)C1=O` (stereo not drawn) gave FLuc modulator 19µM*, ELG1 genotoxic -5.8%, Luc counter -3.6%, Rab9 promoter act 0.1%, SMN2 splice up 1.2% and NPC1 prom act -5.4%.
For Nc1cccc(-c2nc3ccccc3s2)c1 the results were FLuc modulator 1.2µM*, ELG1 genotoxic 3.66µM*, Luc counter -8.6%, Rab9 promoter act 3.98µM*, SMN2 splice up 57.1% and NPC1 prom act 3.16µM*.
For O=C(CSc1nc2sc3c(c2c(=O)n1-c1ccccc1)CCCC3)N/N=C/c1ccc(C(=O)O)cc1 the results were FLuc modulator -6.8%, ELG1 genotoxic 2.2%, Rab9 promoter act -0.6% and NPC1 prom act -8.3%.
Screening C=CCNC(=O)c1ccc(-c2cccc([N+](=O)[O-])c2)o1 returned FLuc modulator inconclusive, ELG1 genotoxic inconclusive, Luc counter 0.4%, Rab9 promoter act inconclusive, SMN2 splice up 22.4µM* and NPC1 prom act inconclusive.
COc1ccc(N2Cc3ccccc3C2)cc1Cl was read as FLuc modulator inconclusive, ELG1 genotoxic 20.6µM*, Luc counter -4.2%, Rab9 promoter act inconclusive, SMN2 splice up inconclusive and NPC1 prom act 18.6%.
Cc1cc(C)n(-c2ccc(C(=O)Nc3ccc(N4CCOCC4)cc3)cc2)n1 was read as FLuc modulator -12.7%, ELG1 genotoxic -18.3%, Luc counter -3.6%, Rab9 promoter act 8.5%, SMN2 splice up -63.7% and NPC1 prom act 17.8%.
Screening Nc1ccc(-c2cc(-c3cccc(N)c3)nc(-c3ccccc3)n2)cc1 returned FLuc modulator -0.5%, ELG1 genotoxic -2.4%, Luc counter 1.1%, Rab9 promoter act -7.1%, SMN2 splice up -8.9% and NPC1 prom act -1.5%.
For C1OCOCO1 the results were SMN2 splice up 1.9%.
For O=C(Cc1ccccc1)c1nc2ccccc2s1 the results were FLuc modulator 10.7µM*, ELG1 genotoxic inconclusive, Luc counter -12.7%, Rab9 promoter act 2.82µM*, SMN2 splice up 3.98µM* and NPC1 prom act 2.51µM*.
`Cc1cc(C)c2c(n1)nn1c(C)c(CCC(=O)Nc3cccc(C)c3C)c(C)nc21` gave FLuc modulator 2.1% and SMN2 splice up 15.0%.
`O=C(/C=C/c1ccc(Cl)cc1)NC1CC2CCC1C2` (stereo not drawn) gave FLuc modulator 23.9µM*, ELG1 genotoxic inconclusive, Luc counter -2.4%, Rab9 promoter act 11.1%, SMN2 splice up 3.4% and NPC1 prom act 6.9%.
`CC(C)c1ccc(NC(=O)c2cccnc2)cc1` gave FLuc modulator 16.9µM*, ELG1 genotoxic 20.6µM*, Luc counter 0.0%, Rab9 promoter act 3.98µM*, SMN2 splice up inconclusive and NPC1 prom act inconclusive.
For O=C(NCc1ccccc1Cl)c1nnc(Cc2cccc(F)c2)o1 the results were FLuc modulator -15.6%.
Screening CCSc1nnc(NC(=O)CC)s1 returned FLuc modulator 0.2%, ELG1 genotoxic -3.2%, Luc counter -0.4%, Rab9 promoter act -5.2%, SMN2 splice up -4.8% and NPC1 prom act 0.2%.
`COc1ccc(OC)c(C(=O)c2c(C)oc3cc([N+](=O)[O-])c(O)c([N+](=O)[O-])c23)c1` gave FLuc modulator 21.3µM*, ELG1 genotoxic 3.4%, Rab9 promoter act 4.1% and NPC1 prom act 0.7%.
CC(=O)c1cccc(NC(=O)c2ccc(-c3ccccc3[N+](=O)[O-])o2)c1 was read as FLuc modulator 3.38µM*, ELG1 genotoxic inconclusive, Luc counter -1.5%, Rab9 promoter act 3.16µM*, SMN2 splice up 10µM* and NPC1 prom act inconclusive.
For COc1ccc(CCNc2nc(-c3ccc(NC(C)=O)cc3)cs2)cc1OC the results were FLuc modulator inconclusive, ELG1 genotoxic -19.6%, Luc counter -0.7%, Rab9 promoter act -0.3%, SMN2 splice up -44.0% and NPC1 prom act -0.1%.
For CCCOc1cccc(-c2cc(C(=O)NNC(=S)NCC)c3ccccc3n2)c1 the results were FLuc modulator 0.757µM*, ELG1 genotoxic 27.0%, Luc counter -6.2%, Rab9 promoter act inconclusive, SMN2 splice up 21.4% and NPC1 prom act 21.0%.
For CCN(CC)c1ccc(-n2nc3cc(C)c(NC(=O)c4ccccc4C)cc3n2)c(C)c1 the results were FLuc modulator 7.1% and SMN2 splice up 6.31µM*.
For CCOc1ccc(C(=O)NCC(=O)OCc2c(F)cccc2Cl)cc1 the results were FLuc modulator inconclusive, ELG1 genotoxic 0.5%, Luc counter 1.4%, Rab9 promoter act -1.1%, SMN2 splice up -1.5% and NPC1 prom act -0.5%.
`Cc1cccc(NC(=O)CCC(=O)N/N=C/c2ccc(O)cc2O)c1` gave FLuc modulator -2.8%, ELG1 genotoxic 8.0%, Rab9 promoter act -4.0% and NPC1 prom act -8.2%.
`Cc1ccc(C)c(Nc2cc(C(=O)NC3CCCCC3)c3ccccc3n2)c1` gave FLuc modulator -3.7% and SMN2 splice up 5.4%.
Screening Cn1c(-c2ccccc2)cc2ccccc21 returned FLuc modulator inconclusive, ELG1 genotoxic -0.5%, Rab9 promoter act -3.8% and NPC1 prom act -0.2%.
Screening COc1cc2c(cc1OC)CN(c1ccc(C(F)(F)F)cn1)CC2 returned FLuc modulator 16.9µM*, ELG1 genotoxic inconclusive, Rab9 promoter act 17.2% and NPC1 prom act 26.7%.
